Hits are enriched below; roughly 7.9% of the tested compounds scored in any of these assays.
HT1080 IDH1KD tx: kills HT-1080 cells with IDH1 knockdown | Potency, µM (top dose mostly 46.1 µM), without a hit: at the highest dose activity, negative = toxicity, most hits filed as cytotoxic | 2% of 360,000 active | HT-1080 IDH1 knockdown viability, ATP luminescence, 48 h | AID 686971;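 note: 0% = DMSO wells and -100% = cell-free medium wells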
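IDH1KD HT-1080 cells, 750/well, RPMI + 5% FBS; compound pinned after 2 h settling; 48 h, 37 °C; CellTiter-Glo luminescence; % activity normalised to DMSO and no-cell wells; curves fitted, classed by r2 and efficacy.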
MCF10A rereplic: induces DNA re-replication in MCF 10a normal breast cells; AID 624296; Potency, µM (highest dose often 46.1 µM), inactives show top-dose activity, positive = re-replication, usual class: activators; MCF 10A DNA re-replication, Hoechst nuclear intensity, 48 h; 2.9% of 350,000 active; note: % of control where 0% means no effect; nearly all actives have a fitted effect of over 50% in size
HT1080NT lethal: kills 2HG-producing HT-1080-NT fibrosarcoma cells | HT-1080-NT fibrosarcoma viability, CellTiter-Glo ATP luminescence, 48 h | Potency, µM (series often up to 46.1 µM), without a hit: at the top dose activity, negative = less viability, most hits filed as cytotoxic | 1.6% of 360,000 active;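 note: NT is the 2HG producing partner of a matched IDH1 knockdown line; 0% = DMSO-treated cells and -100% = media-only wells without cells; nearly all actives have a fitted effect of over 55% in size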
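Fibrosarcoma NT cells, 750 per well in 5% FBS RPMI, were exposed to compound for 48 hours. Viability: CellTiter-Glo luminescence.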
KB-V1 cytotox: KB-V1 MDR subline cytotoxicity; KB-V1 MDR cells viability, CellTiter-Glo, 72 h; Potency, µM (highest dose often 46.1 µM), usual class: cytotoxic; 3.4% of 400,000 active; AID 1347076; note: % is set by controls: 0 for no effect and ±100 for the full control effect; nearly all actives have a fitted effect of over 60% in size
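Potencies derive from concentration-effect curves fitted to normalized luminescence (CellTiter-Glo) of KB-V1 cells treated for 72 h at 37 degrees C in phenol-red-free DMEM containing 10% FBS.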
SW480 rerep: induces DNA re-replication in SW480 colon adenocarcinoma cells; Potency, µM (titrated, usually from 46.1 µM), inactives show top-dose re-replication activation, actives largely listed as activators; SW480 DNA re-replication, Hoechst DNA content imaging, 48 h; AID 624297; 1.8% of 340,000 active; note: % of control where 0% means no effect; nearly all actives have a fitted effect of over 55% in size
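First, 250 cells per well were seeded. Next, compound or vehicle (23 nL) was pinned in, plates sat 48 hr at 37 C. Finally Hoechst was added for 40 min before fluorescence scanning.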
KB-3-1 cytotox: kills parental KB-3-1 adenocarcinoma cells | KB-3-1 viability, CellTiter-Glo ATP luminescence, 72 h | Potency, µM (highest dose often 46.1 µM), most hits filed as cytotoxic | 1.4% of 400,000 active | AID 1347075; note: % is set by controls: 0 for no effect and ±100 for the full control effect; nearly all actives have a fitted effect of over 60% in size
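Luminescent ATP read-out (CellTiter-Glo) measures survival of drug-naive KB-3-1 cells after 72 h compound exposure at 37 °C. Titration series was screened from lowest to highest concentration, with DMSO vehicle plates as background controls.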
Active calls of the source: *; i = inactive; ? = inconclusive; . = no result given. Calls come from the whole dose curve; as a rule, active = well fitted curve in the direction sought with a large enough effect; inconclusive = small, poorly fitted or top-dose-only effect, or another doubt; inactive = no such curve, though single readings can be large; an effect the other way counts as inactive or inconclusive. Potency is the fitted concentration of half-maximal effect.

SMILES	HT1080 IDH1KD tx	MCF10A rereplic	HT1080NT lethal	KB-V1 cytotox	SW480 rerep	KB-3-1 cytotox
CC(=O)C1=CCC(c2cccc(Cl)c2)N(S(=O)(=O)c2ccc(C)cc2)C1 (stereo not given)	15µM*	.	?	i	.	i
CCOc1ccc(-c2nc(CSCC(=O)NCc3ccc(Cl)cc3)c(C)o2)cc1	.	.	.	i	.	i
COc1ccc2c(c1)-c1c(ssc1=S)C(C)(C)N2	?	12µM*	?	?	-4%	i
CCOc1cc(/C=N/Nc2nnc(C)n2N)ccc1O	23µM*	?	?	i	7%	i
Cc1cccc(Cn2c(NCCO)nc3c2c(=O)n(C)c(=O)n3C)c1	-3%	-11%	?	4.1µM*	-4%	?
Cc1ccc(CNC(=O)c2cnn3c(C)c(Cc4c(F)cccc4Cl)c(C)nc23)cc1	.	.	.	i	.	i
CCn1c(/C=C/c2c(C)[nH]c3ccccc23)nc2ccccc2c1=O	-1%	?	-2%	i	?	i
O=C(c1ccccc1)c1coc2c1C(=O)c1ccccc1C2=O	18µM*	?	16µM*	i	2%	i
CCN(CC(=O)Nc1cc(Cl)ccc1C)C(=O)c1oc2ccc(OC)cc2c1C	-4%	15%	0%	16µM*	-4%	i
O=C(Nc1ccccc1)c1ccc(S(=O)(=O)NCc2cccnc2)cc1	-16%	3%	-25%	21µM*	-13%	?
CC12CC3CC(C)(C1)CC(C(=O)NCc1ccco1)(C3)C2	1%	5%	0%	i	-1%	i
Cc1nnc(SCc2nc3ccccc3s2)n1-c1ccccc1	0%	9%	-30%	i	12%	i
Cc1cccn2c(=O)c(C(=O)N3CCN(c4ccccc4)CC3)cnc12	.	.	.	i	.	i
COc1ccc(C(=O)CCS(=O)(=O)c2ccc(C)cc2)cc1OC	?	?	-6%	i	5.2µM*	i
COc1ccc(CSCC(=O)Nc2ccccc2SC)cc1	-22%	?	-2%	18µM*	?	?
CC(C)N(c1ccccc1)c1ccc(NC(=S)NCCN(C)C)cc1	21µM*	?	16µM*	i	?	?
O=C(Oc1cccc2cccnc12)c1ccco1	-15%	?	-21%	?	?	?
Cc1ccc(CNC(=O)c2ccc3c(=O)n(-c4ccccc4)c(=O)[nH]c3c2)cc1	.	.	.	i	.	i
Cc1cccc(Nc2nc(N)nc(CN3CCN(c4ccccc4F)CC3)n2)c1	-3%	?	?	2.3µM*	?	i
Nc1nc(CN2CCN(Cc3ccccc3)CC2)nc(Nc2ccccc2)n1	?	2%	?	21µM*	4%	?
Cc1cc(C)cc(Cn2ncc(Cl)c(Cl)c2=O)c1	16µM*	3.7µM*	-27%	23µM*	3.7µM*	?
COc1ccc(CCNC(=O)c2cnn3c2NC(=C2CC2)C=C3C(F)F)cc1OC	.	.	.	i	.	?
CC(C)(C)C(=O)Nc1ccc(Sc2ccc([N+](=O)[O-])cc2)cc1	-14%	?	-14%	21µM*	23%	i
CCCOc1ccc(C(=O)N(Cc2cccs2)c2ccc(C)cc2)cc1	.	.	.	i	.	i
COc1ccc(-c2ccc(SCC(=O)NC3CCCCC3)nn2)cc1	0%	0%	2%	i	?	i
SMILES	HT1080 IDH1KD tx	MCF10A rereplic	HT1080NT lethal	KB-V1 cytotox	SW480 rerep	KB-3-1 cytotox
Cn1c(CN2CCOCC2)nc2cc(NC(=O)c3ccccc3[N+](=O)[O-])ccc21	.	.	.	?	.	i
COc1ccc(N2CCN(C(=O)CNC(=O)Cc3ccc(Cl)cc3)CC2)cc1	21µM*	?	?	10µM*	?	15µM*
Cc1ccc(S(=O)(=O)N2CCN(c3ccc(C(=O)N4CCOCC4)cc3[N+](=O)[O-])CC2)cc1	-7%	?	-11%	2.9µM*	-6%	i
Cc1cccc(OCC(=O)Nc2cccc3cccnc23)c1C	.	.	.	i	.	i
O=S(=O)(Nc1nc2ccccc2nc1N1CCN(c2ccccc2F)CC1)c1ccc(Cl)cc1	-17%	10µM*	-8%	?	-2%	11µM*
CCCc1nc2ccccc2c(C(=O)OCC(=O)N2CCc3ccccc32)c1CC	-16%	21µM*	1%	6.5µM*	0%	?
O=C(Nc1ccc(-c2nc3ccccc3[nH]2)cc1)c1ccccc1NS(=O)(=O)c1ccc(F)cc1	-3%	18µM*	-4%	i	?	i
CC(=O)Nc1cc(-c2nc3ccccc3s2)ccc1C	.	.	.	i	.	i
CCOC(=O)C1CCN(C(=O)c2ccccc2)C(CC)C1=O (stereo not given)	-2%	3%	0%	21µM*	-5%	i
CCn1c(=O)c2cc(C(=O)NCCc3cc(OC)ccc3OC)sc2c2ccccc21	.	.	.	i	.	i
CC(C)(C)C1CCc2c(sc(NC(=O)Cn3nnc(-c4ccccc4Cl)n3)c2C#N)C1 (stereo not given)	.	.	.	i	.	i
COc1ccccc1NC(=O)Cn1nc(-c2ccc(C)cc2)c2c(c1=O)CCCC2	.	.	.	?	.	i
CCOC(=O)c1c(C)[nH]c(C)c1S(=O)(=O)N1CCC(C(=O)NCc2ccccc2)CC1	.	.	.	?	.	i
CCCC(=O)NC(C)c1nc2ccccc2n1Cc1ccccc1 (stereo not given)	.	.	.	i	.	i
COc1ccc2nc3oc(C(=O)N4CCN(c5cc(C)ccc5C)CC4)cc3cc2c1	.	.	.	i	.	i
COc1cc(NC(=O)CN2C(=O)CN(C)C(=O)c3ccccc32)cc(OC)c1OC	.	.	.	i	.	i
COc1ccc(N=c2nc(-c3ccccc3)n(-c3ccc(C)cc3)s2)cc1	.	.	.	i	.	?
CC1CCc2nc3ccccc3c(C(=O)OCC(=O)N3CCc4ccccc43)c2C1 (stereo not given)	-3%	3%	-14%	2.1µM*	-2%	?
CC(C)CCOc1ccc(Cn2c(=O)sc3ccccc32)cc1	.	.	.	i	.	i
Cc1cc(NC(=O)c2ccco2)cc(-c2nc3cc(Cl)ccc3o2)c1O	.	.	.	i	.	i
Cc1ccc(/C=N/NC(=O)C2COc3ccccc3O2)s1 (stereo not given)	1.8µM*	1.8µM*	?	?	2.8µM*	2.1µM*
O=C(CCC1CCCN(C(=O)c2cc(F)ccc2F)C1)N1CCN(c2ccccn2)CC1 (stereo not given)	-12%	.	0%	?	.	i

Screening results (PubChem)
